# Assay outcomes deposited in PubChem BioAssay by National Center for Advancing Translational Sciences (NCATS).
# TrxR1 substrate = qHTS Assay for Substrates of Mammalian Selenoprotein Thioredoxin Reductase 1 (TrxR1): qHTS | Potency, µM (series often up to 114 µM), for the others: at the highest dose activity change, negative = substrate turnover | 390,000 tested, 0.01% active | purified TrxR1 substrate turnover, NADPH consumption readout | Thioredoxin reductase 1, cytoplasmic (Rattus norvegicus), O89049 | AID 588456, 2011; further: potency means the concentration at half of the fitted maximal effect; nearly all actives have a fitted effect of over 50% in size
# Target sequence (O89049 whole entry, looked up): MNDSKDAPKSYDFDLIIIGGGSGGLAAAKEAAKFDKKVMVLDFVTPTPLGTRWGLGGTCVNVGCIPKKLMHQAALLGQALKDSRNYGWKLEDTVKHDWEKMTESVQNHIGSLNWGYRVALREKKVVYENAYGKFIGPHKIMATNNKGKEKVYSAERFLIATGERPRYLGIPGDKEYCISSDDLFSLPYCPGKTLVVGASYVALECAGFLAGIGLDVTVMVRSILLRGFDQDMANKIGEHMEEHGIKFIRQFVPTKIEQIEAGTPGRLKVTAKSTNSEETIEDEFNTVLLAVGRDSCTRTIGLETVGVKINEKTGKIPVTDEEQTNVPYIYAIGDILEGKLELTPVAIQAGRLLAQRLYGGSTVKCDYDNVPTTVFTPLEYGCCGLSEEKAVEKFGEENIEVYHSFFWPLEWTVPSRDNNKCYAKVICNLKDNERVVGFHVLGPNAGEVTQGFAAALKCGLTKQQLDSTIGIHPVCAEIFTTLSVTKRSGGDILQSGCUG
#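 Rat TrxR1, dispensed at 90 nM, was prereduced with 400 uM NADPH (final) for 5 min at ~22 deg C, then incubated with compound 15 min before 400 uM selenite. A first-read NADPH fluorescence drop versus no-compound background flagged substrates.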
# Coupling enz = qHTS Assay for Inhibitors of Fructose-1,6-bisphosphate Aldolase from Giardia Lamblia: Coupling assay counterscreen. coupling enzyme system counterscreen, AmpLite Red fluorescence. activity change, negative = inhibition, % at 58.2 µM, hits read low. 290,000 tested, 0.67% active; in the data active means activity change below about -30%
#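 Fluorescence at 525 nm excitation and 598 nm emission measured inhibition of the coupled detection system without aldolase. Compounds (at 57.5 uM final) were preincubated 10 min at room temperature with coupling enzyme reagent before a 20 min substrate/AmpLite Red step.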
# rTrxR1 inhibitor = qHTS Assay for Inhibitors of Mammalian Selenoprotein Thioredoxin Reductase 1 (TrxR1): qHTS | Thioredoxin reductase 1, cytoplasmic (Rattus norvegicus), O89049 | recombinant rTrxR1, NADPH fluorescence consumption, selenite substrate | Potency, µM (doses to about 114 µM), for inactives: top-dose activity change, negative = inhibition, usual class: inhibitors | 390,000 tested, 1% active | AID 588453, 2011; further: potency means the concentration at half of the fitted maximal effect; nearly all actives have a fitted effect of over 65% in size
#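 Rat TrxR1 (90 nM in the dispensed reagent) was pre-reduced with 400 uM NADPH for 5 min at room temperature, then incubated with compound for 15 min. After 400 uM selenite was added, NADPH fluorescence (Ex 340/Em 450 nm) was followed for 8 min.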
# IDH1 R132H inh = qHTS for Inhibitors of mutant isocitrate dehydrogenase 1 (IDH1): qHTS. Isocitrate dehydrogenase [NADP] cytoplasmic (Homo sapiens), O75874. IDH1-R132H enzyme, NADPH consumption, diaphorase/resazurin fluorescence. Potency, µM (top dose mostly 76.6 µM), for the others: top-dose activity change, negative = inhibition, usual class: inhibitors. 390,000 tested, 0.093% active. AID 602179, 2012; further: potency means the concentration at half of the fitted maximal effect; nearly all actives have a fitted effect of over 65% in size
#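 IDH1-R132H (0.5 ug/mL) preincubated 30 min with compound, then NADPH (0.016 mM) and alpha-KG (2 mM) added; 80 min at RT, pH 7.5. Remaining NADPH coupled via diaphorase/resazurin to fluorescence (540/590 nm); concentration-response curves normalized to no-enzyme control.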
# Eya2 phos inh = qHTS Assay for Inhibitors of the Phosphatase Activity of Eya2; recombinant Eya2, OMFP fluorescence dephosphorylation (OMFP is methylfluorescein phosphate); Potency, µM (series often up to 76.9 µM), inactives show top-dose activity, negative = inhibition, actives largely listed as inhibitors; 330,000 tested, 0.006% active; further: potency means the concentration at half of the fitted maximal effect
#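 Eya2 protein (added as 0.2 uM solution) was preincubated with compound for 10 min at ambient temperature in 50 mM HEPES pH 7.5, 50 mM NaCl, 5 uM MgCl2, 0.05% BSA, 1 mM DTT. OMFP (added at 50 uM) then reacted 10 min; fluorescence read at 485/525 nm.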
# * hit, by the source's call; u = inconclusive; x = not tested or not shown; [ ] = dose if it differs, or a comment. The list is not random: actives were taken first. Their share in the collection is about 1.5%. Unless noted, the call rests on the fitted dose curve; in most records, active means well fitted curve in the direction sought with a large enough effect; inconclusive means small, poorly fitted or top-dose-only effect, or another doubt; inactive means no such curve, though single readings can be large; an effect the other way counts as inactive or inconclusive. On the % scale 0 is the no-effect control and ±100 the full control effect.
SMILES,TrxR1 substrate,Coupling enz,rTrxR1 inhibitor,IDH1 R132H inh,Eya2 phos inh
O=C(C[N+]1(CCO)CCOCC1)c1ccc2ccccc2c1,5%,x,12%,x,x
COc1ccccc1/C=C1\SC(=S)N(CCC(=O)Nc2ccc(C(=O)O)c(O)c2)C1=O,-1%,14,-2%,-5%,11%
CCOCCCNC(=O)c1c(N)n(-c2ccc3c(c2)OCO3)c2nc3ccccc3nc12,96%[57.1 µM],-35*,-11%[57.1 µM],-10%,4%
COc1ccc(S(=O)(=O)Cc2ccc(C(=O)O)o2)cc1,6%,-2,-13%,0%,-5%
Nc1nc(=S)[nH]c2n[nH]nc12,-3%,x,-10%,x,x
CCCCCn1c(=O)c(C(=O)c2ccccc2)nc2ccccc21,-1%,1,8%,1%,-13%
O=S1(=O)CCO[C@H]2CCCC[C@@H]2N1Cc1cccc(F)c1,5%,x,11%,x,x
Cc1[nH]c2ccccc2c1C1=CC(=O)C=CC1=O,5%,x,25µM*,3%,x
COc1ccc2ccc(O)c(CN(C)CC(=O)Nc3ccccc3C(F)(F)F)c2c1,-6%[57.1 µM],-11,8.9µM*,3%,-2%
Cc1cc(=O)oc2c(CN3CCCC3)c(O)ccc12,836%,-1,18µM*,-3%,7%
CC1(C)Cc2noc(N)c2C(C)(C)N1O,4%,-9,1.6µM*,3%,-1%
CC(=O)OCON[N+]([O-])=NC1CCCCC1,-4%,0,9%,x,x
CCOC(=O)c1c2ccc(OCC(=O)N/N=C/c3ccc(Cl)cc3)cc2n2ccccc12,x,-12,x,x,-7%
Cn1c(C(=O)N2CCCC2)cc2c(=O)n(C)c3ccccc3c21,-5%,5,7%,7%,-16%
Cn1cc(CCNC(=O)CC2C(=O)NCCN2Cc2cccc(Oc3ccccc3)c2)cn1 (centres undefined),17%,-1,25µM*,7%,0%
CCOC(=O)C(C(=O)OCC)c1cc(Br)c2noc3c2c1C(=O)c1ccccc1-3,2%,-64*,u,16%,18%
CCn1c(SCC(=O)Nc2cccc(NC(C)=O)c2)nnc1-c1ccco1,9%[0.0914 µM],-2,-9%[57.1 µM],-7%,1%
COC(=O)C1=C[C@@H](C(=O)OC)C2C3=C(C(=O)[C@@]2(C)NC(=O)c2ccccc2)[C@H](c2ccccc2)n2c(=O)n(-c4ccccc4)c(=O)n2[C@@H]3C1 (some centres undefined),-1%,0,10%,x,x
O=C1NC(c2ccc(Br)cc2)Nc2sc3c(c21)CCC3 (centres undefined),5%,-4,u,-3%,-16%
CCOc1ccc(CN2CCNC(=O)C2CC(=O)NCc2cc(C)n(C)n2)cc1 (centres undefined),1%,-3,u,6%,8%
O=c1c(C(c2ccc(Cl)cc2)c2c(O)nc3n(c2=O)CCS3)c(O)nc2n1CCS2,4%,8,10µM*,3%,1%
CCN(Cc1ccc(OC)c(F)c1)C(=O)CCl,3%,1,25µM*,6%,4%
O=C(Nc1ccc2nc(-c3ccco3)c(-c3ccco3)nc2c1)N1CCCCCC1,34%,-37*,1.8µM*,2%,9%
CSC1=C(C#N)C(c2ccccc2Cl)C2=C(N1)c1ccccc1C2=O (centres undefined),-6%,-3,50µM*,-21%,12%
CN(C)c1ccc(NC2=C(Cl)C(=O)c3ccccc3C2=O)cc1,4%,-43*,2.8µM*,9%,-15%
SMILES,TrxR1 substrate,Coupling enz,rTrxR1 inhibitor,IDH1 R132H inh,Eya2 phos inh
COc1cnc(-c2ccccn2)nc1NC(C)C,-3%[57.1 µM],-36*,-5%[57.1 µM],-3%,-1%
Cc1ccc(S(=O)(=O)CCC(=O)Oc2ccc3c(C)cc(=O)oc3c2)cc1,382%,x,71µM*,11%,21%
COc1ccc(C2C3C=CCCC3(C)C(=O)N2Cc2ccccc2)cc1Cl (centres undefined),-8%,5,-5%,x,x
Cc1noc(/C=C/c2ccco2)c1S(=O)(=O)N1CCC(C(=O)N(C)Cc2ccccc2)CC1,-12%,0,71µM*,13%,1%
CC(=O)Nc1ccc(OCC(O)CNC2CCCC2)cc1 (centres undefined),2%,-38*,-3%,3%,-9%
N#CCCN(C(=O)CCl)c1cccc(Cl)c1,7%,2,8.9µM*,15%,-22%
CCCCCCCCCCCCC/C=C/[C@@H](O)C(CO)NC(C)=O (some centres undefined),x,-2,x,x,x
CC(C)(C)n1ncc2c(=O)n(Cc3ccccc3Cl)cnc21,-2%,x,1%,x,x
Cc1oc2c(cc(NS(=O)(=O)c3ccc(F)cc3)c3ccccc32)c1C(=O)O,6%,-31*,-2%,10%,-14%
O=[N+]([O-])c1ccc2c(c1)S(=O)(=O)C=C2,19%[57.1 µM],-2,2.1µM*,x,-1%
C#CCOCCOCCOCCNc1nc(N2CCN(C(=O)CCCCCCCCCCNC(=O)[C@H]([C@@H](C)CC)n3cc(CCCCCN)nn3)CC2)nc(N2CCN(C(=O)CCCCCCCCCCNC(=O)[C@@H]([C@H](C)CC)n3cc(CCCCCN)nn3)CC2)n1,x,x,x,x,28µM*
CC(=O)Nc1cccc(C(=O)OCC(=O)NC2CCCCCCC2)c1,12%,x,26%,11%,-7%
CC1CN(C(=O)COC(=O)c2ccc(N)c([N+](=O)[O-])c2)CC(C)O1 (centres undefined),6%[57.1 µM],-2,4%,2%,-4%
O=C(COc1ccccc1)N/N=C/c1ccc([N+](=O)[O-])o1,-4%,-1,50µM*,16%,-23%
Oc1c(C(Nc2cccc(C(F)(F)F)c2)c2cccnc2)ccc2cccnc12 (centres undefined),-14%,-8,14µM*,4%,2%
COc1cccc(C(=O)NC(=S)Nc2cccnc2)c1,-3%,4,u,2%,-1%
COc1ccc2c(c1)C(=O)[C@H](OC(=O)NS(=O)(=O)c1ccc(C)cc1)[C@@H](c1ccc(OC)c(Br)c1)O2,x,1,x,x,x
Cc1ccccc1CS(=O)(=O)Cc1ccc(C(=O)NCc2ccccn2)o1,-3%,1,50µM*,16%,11%
CC/C=C\C/C=C\C/C=C\C/C=C\C/C=C\C/C=C\CCC(=O)O[C@H](COCCCCCCCCCCCCCCCC)COP(=O)([O-])OCC[N+](C)(C)C,x,-5,x,x,x
O=C(C[N+]12CN3CN(CN(C3)C1)C2)c1ccc(Br)cc1,1%,x,-21%,x,x
CC1=C(C)C(=O)C(N2CCOCC2)=CC1=O,-9%,-60*,-15%,22%,-1%
O=C(O)CCCNc1cc(N2CCN(C3CCCCC3)CC2)c2noc3c2c1C(=O)c1ccccc1-3,-5%,x,-6%,0%,x
